Laboratory results published in PubChem BioAssay (NCATS).
Inconclusive results are not listed. Active and inactive are the calls of the source. Unless noted, calls follow the shape of the dose curve; as a rule, active = well fitted curve in the direction sought with a large enough effect; inconclusive = small, poorly fitted or top-dose-only effect, or another doubt; inactive = no such curve, though single readings can be large; an effect the other way counts as inactive or inconclusive.

Tests used:
[1] = target: Cytochrome P450 3A4 (Homo sapiens) (UniProt P08684); assay: qHTS Assay for Activators of Cytochrome P450 3A4 (AID 885); also: nearly all actives have a fitted effect of over 65% in size
Sequence of Cytochrome P450 3A4 (Homo sapiens) (P08684 whole entry, looked up): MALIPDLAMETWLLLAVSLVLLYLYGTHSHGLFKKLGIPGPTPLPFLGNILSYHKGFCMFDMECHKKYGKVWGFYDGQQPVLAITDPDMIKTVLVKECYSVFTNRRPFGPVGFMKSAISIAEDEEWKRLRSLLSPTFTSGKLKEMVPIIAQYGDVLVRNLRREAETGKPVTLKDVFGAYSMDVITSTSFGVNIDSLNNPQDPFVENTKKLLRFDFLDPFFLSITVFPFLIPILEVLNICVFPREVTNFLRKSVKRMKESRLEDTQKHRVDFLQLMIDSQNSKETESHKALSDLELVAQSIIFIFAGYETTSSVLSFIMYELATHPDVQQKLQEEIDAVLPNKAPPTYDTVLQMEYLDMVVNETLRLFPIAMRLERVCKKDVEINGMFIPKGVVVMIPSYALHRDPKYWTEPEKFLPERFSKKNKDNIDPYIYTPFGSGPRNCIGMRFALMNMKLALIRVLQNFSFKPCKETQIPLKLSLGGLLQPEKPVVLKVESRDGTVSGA
Method in brief: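 Luminescent readout of luciferin formed from 25 uM Luciferin-PPXE (KM level) by 20 nM CYP3A4 in 200 mM KPO4, with 60 min NADPH-driven reaction at room temperature after 10 min compound exposure. Ketoconazole (57 uM) defined 100% inhibition.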

[2] = Confirmation and Secondary Assay for Modulators of Hemoglobin Beta Chain Splicing at IVS2 654 locus (AID 910);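 also: HeLa cells stably carrying EGFP split by mutant beta-globin IVS2-654 intron; per-well total GFP intensity by laser scanning cytometry after 2-day treatment; % of control where 0% means no effect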
Method in brief: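 Readout: per-well total peak green fluorescence (488 nm ex, 500–520 nm em) from objects 5–250 µm, reflecting correct splicing of an EGFP-654 reporter. Compounds were applied for 2 days at 37 °C to overnight-plated HeLa EGFP-654 cells; controls were DMSO and 500 nM IVS2-654 PNA.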

[3] = Confirmation and Secondary Assay for Modulators of Hemoglobin Beta Chain Splicing at IVS2 705 locus (AID 930);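 also: HeLa cells stably expressing the EGFP-705 splicing reporter; GFP fluorescence per well restored by corrected splicing of the IVS2-705 intron in EGFP; % of control where 0% means no effect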
Method in brief: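 HeLa EGFP-705 reporter; 500 cells/well, o/n 37C 5% CO2; cpd 2 d; 488 ex/500-520 em laser scan; total peak GFP intensity/well. Ref: 500 nM […] antisense PNA.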

[4] = target: Ubiquitin carboxyl-terminal hydrolase 1 (Homo sapiens) (UniProt O94782); assay: Inhibitors of USP1/UAF1: Pilot qHTS (AID 504865); also: potency is read from the fitted curve at half-maximal effect; nearly all actives have a fitted effect of over 35% in size
Method in brief: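 Deubiquitinase activity followed as kinetic rhodamine fluorescence release from 150 nM Ub-Rho. 1 nM USP1/UAF1 with compound, after 15 min room-temperature preincubation, in HEPES pH 7.8 buffer containing TCEP, EDTA, BSA and Tween-20.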

Furin (Homo sapiens) = Furin (Homo sapiens) (UniProt P09958); assay: Furin counterscreen qHTS for Zika virus inhibitors (AID 1347149);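 also: purified recombinant full-length human furin enzyme at 5 nM; fluorescence gain from furin cutting a BOC-RVRR-AMC peptide substrate over 15 min; top concentration of the series differs between compounds; plate controls were no-inhibitor control for no effect and no-enzyme control for full effect; nearly all actives have a fitted effect of over 70% in size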
Sequence of Furin (Homo sapiens) (P09958 whole entry, looked up): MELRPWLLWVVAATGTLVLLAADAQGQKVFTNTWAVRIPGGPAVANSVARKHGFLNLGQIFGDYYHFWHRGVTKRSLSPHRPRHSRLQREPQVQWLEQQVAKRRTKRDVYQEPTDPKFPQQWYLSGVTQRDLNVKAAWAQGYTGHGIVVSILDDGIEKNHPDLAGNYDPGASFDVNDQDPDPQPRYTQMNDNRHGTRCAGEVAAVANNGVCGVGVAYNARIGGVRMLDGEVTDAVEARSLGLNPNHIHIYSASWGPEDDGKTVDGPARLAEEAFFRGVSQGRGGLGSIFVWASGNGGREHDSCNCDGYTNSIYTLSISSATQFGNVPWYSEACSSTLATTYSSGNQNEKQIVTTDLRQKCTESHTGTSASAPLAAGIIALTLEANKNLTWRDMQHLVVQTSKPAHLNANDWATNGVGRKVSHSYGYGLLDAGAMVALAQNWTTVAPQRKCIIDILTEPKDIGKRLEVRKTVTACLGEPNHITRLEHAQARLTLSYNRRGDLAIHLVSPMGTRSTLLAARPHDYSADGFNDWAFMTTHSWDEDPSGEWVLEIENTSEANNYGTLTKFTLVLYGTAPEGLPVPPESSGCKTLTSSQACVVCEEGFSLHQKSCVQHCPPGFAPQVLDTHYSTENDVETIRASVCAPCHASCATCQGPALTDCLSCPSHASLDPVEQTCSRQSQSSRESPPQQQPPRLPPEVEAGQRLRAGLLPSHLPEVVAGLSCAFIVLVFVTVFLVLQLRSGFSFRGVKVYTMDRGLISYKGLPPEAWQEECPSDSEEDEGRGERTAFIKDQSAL
Method in brief: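 Counterscreen measures cleavage of 2 microM BOC-RVRR-AMC, below its ~15 microM Km, by 5 nM full-length human furin at pH 7.0 after a 15-min compound preincubation. Inhibition derives from the 15-min fluorescence increase at 37C.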

[5] = system: Zika virus NS2B-NS3 protease (unlinked complex); assay: Confirmatory screen GU AMC qHTS for Zika virus inhibitors (AID 1347153); also: nearly all actives have a fitted effect of over 70% in size;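 as to Potency: enzyme at 25 nM with substrate at 10 µM below its Km of 18.3 µM; potency is read from the fitted curve at half-maximal effect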
Method in brief: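 Compounds were preincubated 15 min at room temperature with 25 nM noncovalent NS2B-NS3 protease at pH 8.0; AMC substrate added at 10 microM and 15-min fluorescence gain (340/450 nm) converted to percent inhibition, fitted 4-parameter.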

[6] = Confirmatory screen NINDS Rhodamine qHTS for Zika virus inhibitors (AID 1347161); also: potency is read from the fitted curve at half-maximal effect; nearly all actives have a fitted effect of over 60% in size
Method in brief: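 qHTS dose-response: 25 nM linked protease, pH 8.0 Tris/Tween buffer, cpd titration, 15 min RT preinc, 1.5 microM Rhod110 peptide, 15 min reaction (~15% conversion), Ex480/Em540; 4-parameter Hill fit.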

[7] = system: Zika virus NS2B-NS3 protease (linked); assay: 384 well plate NINDS AMC confirmatory qHTS for Zika virus inhibitors (AID 1347163); details: Recombinant NS2B-NS3 protease, Ac-VKTGKR-AMC fluorescence; also: potency is read from the fitted curve at half-maximal effect; nearly all actives have a fitted effect of over 50% in size
Method in brief: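 Fluorescence at 355/460 nm was read after 25 minutes of cleavage of 30 microM Ac-VKTGKR-AMC at room temperature, in the dark. Before substrate addition, compounds (up to 1 mM final) sat ~15 minutes with 5, 30 or 60 nM linked protease. Signals were normalized to no-enzyme and no-inhibitor wells.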

[8] = Vero cells viability qHTS for Zika virus inhibitors (AID 1347167); also: % is scaled to controls: 0 for no effect and ±100 for the full control effect
Method in brief: (§1)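 Luminescent ATP readout (CellTiter Glo) after 30 min at 37 degrees C gives viability; cells in DMEM + 4% FBS were treated 24 to 48 hours with compound, following overnight attachment.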

[9] = HepG2 cells viability qHTS for Zika virus inhibitors (AID 1347168); also: potency is read from the fitted curve at half-maximal effect
Method in brief: as §1

[10] = Tertiary RLuc qRT-PCR qHTS assay for Zika virus inhibitors (AID 1347169); also: nearly all actives have a fitted effect of over 55% in size; also: potency is read from the fitted curve at half-maximal effect; as to activity change, negative = inhibition: top concentration of the series differs between compounds; % is scaled to controls: 0 for no effect and ±100 for the full control effect
Method in brief: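 Orthogonal cell-based readout: luminescence measured 1-1.5 hrs after adding live-cell Renilla substrate to Vero cells that had been infected with ZIKV-RLuc (MOI 1-2) post-compound, incubated 48-72 hrs at 37 degrees C.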

[11] = Primary qHTS for small molecule stabilizers of the endoplasmic reticulum resident proteome: Secreted ER Calcium Modulated Protein (SERCaMP) assay (AID 1508630); also: % is scaled to controls: 0 for no effect and ±100 for the full control effect
Method in brief: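 The SH-SY5Y reporter protocol was run at 3 concentrations up to 38.3 uM (primary) or 11 concentrations (follow-up): 16 h compound, 100 nM thapsigargin for 4 h, then extracellular luciferase luminescence.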

[12] = target: Rap guanine nucleotide exchange factor 3 (Homo sapiens) (UniProt O95398); assay: Confirmatory qHTS for antagonist of cAMP-regulated guanine nucleotide exchange factor 3 (EPAC1) (AID 1645880); also: potency is read from the fitted curve at half-maximal effect; nearly all actives have a fitted effect of over 55% in size
Sequence of Rap guanine nucleotide exchange factor 3 (Homo sapiens) (O95398 whole entry, looked up): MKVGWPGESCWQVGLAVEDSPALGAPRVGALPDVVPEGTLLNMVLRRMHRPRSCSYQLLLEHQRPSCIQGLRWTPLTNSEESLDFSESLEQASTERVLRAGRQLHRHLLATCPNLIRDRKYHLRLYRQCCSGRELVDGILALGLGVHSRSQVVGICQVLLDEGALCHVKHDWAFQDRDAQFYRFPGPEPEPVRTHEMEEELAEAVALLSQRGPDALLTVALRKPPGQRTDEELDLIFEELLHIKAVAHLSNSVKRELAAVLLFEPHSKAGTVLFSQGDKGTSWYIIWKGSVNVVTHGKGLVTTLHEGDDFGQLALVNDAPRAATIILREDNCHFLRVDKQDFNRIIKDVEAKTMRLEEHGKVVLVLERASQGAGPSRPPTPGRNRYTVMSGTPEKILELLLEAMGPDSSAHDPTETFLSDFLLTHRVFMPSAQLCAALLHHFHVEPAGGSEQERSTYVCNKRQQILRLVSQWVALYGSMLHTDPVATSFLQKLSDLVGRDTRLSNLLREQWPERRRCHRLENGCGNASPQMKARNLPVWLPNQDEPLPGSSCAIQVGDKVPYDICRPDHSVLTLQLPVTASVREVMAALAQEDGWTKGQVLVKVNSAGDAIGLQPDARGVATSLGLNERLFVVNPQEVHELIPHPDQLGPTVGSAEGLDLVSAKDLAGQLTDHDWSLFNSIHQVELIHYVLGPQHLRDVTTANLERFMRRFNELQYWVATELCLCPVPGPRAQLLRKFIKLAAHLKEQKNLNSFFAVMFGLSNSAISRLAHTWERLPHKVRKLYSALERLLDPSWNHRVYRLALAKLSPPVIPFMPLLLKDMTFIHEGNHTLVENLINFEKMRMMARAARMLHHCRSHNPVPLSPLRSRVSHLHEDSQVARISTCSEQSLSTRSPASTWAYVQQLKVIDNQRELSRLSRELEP
Method in brief: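 Released BODIPY-GDP fluoresces less than Rap1-bound BODIPY-GDP; the signal is followed at 480/540 nm at 5-min intervals over 30 min, after 5 min at room temperature. Reactions contain 100 nM EPAC1, 250 nM RAP1B-BODIPY-GDP and 50 uM GDP; results are normalized to ATA and DMSO.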

[13] = target: Rap guanine nucleotide exchange factor 3 (Homo sapiens) (UniProt O95398); assay: Confirmatory qHTS for agonist of cAMP-regulated guanine nucleotide exchange factor 3 (EPAC1) (AID 1645881);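 also: EPAC1 catalysed release of BODIPY-GDP from Rap1B seen as fluorescence loss; 100% = effect of cAMP agonist control; nearly all actives have a fitted effect of over 75% in size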
[14] = target: Rap guanine nucleotide exchange factor 4 (Homo sapiens) (UniProt Q8WZA2); assay: Confirmatory qHTS for agonist of cAMP-regulated guanine nucleotide exchange factor 4 (EPAC2) (AID 1645884);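 also: nucleotide exchange releases bodipy-GDP from Rap1 and this lowers its fluorescence; % is scaled to controls: 0 for no effect and ±100 for the full control effect; nearly all actives have a fitted effect of over 65% in size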
Sequence of Rap guanine nucleotide exchange factor 4 (Homo sapiens) (Q8WZA2 whole entry, looked up): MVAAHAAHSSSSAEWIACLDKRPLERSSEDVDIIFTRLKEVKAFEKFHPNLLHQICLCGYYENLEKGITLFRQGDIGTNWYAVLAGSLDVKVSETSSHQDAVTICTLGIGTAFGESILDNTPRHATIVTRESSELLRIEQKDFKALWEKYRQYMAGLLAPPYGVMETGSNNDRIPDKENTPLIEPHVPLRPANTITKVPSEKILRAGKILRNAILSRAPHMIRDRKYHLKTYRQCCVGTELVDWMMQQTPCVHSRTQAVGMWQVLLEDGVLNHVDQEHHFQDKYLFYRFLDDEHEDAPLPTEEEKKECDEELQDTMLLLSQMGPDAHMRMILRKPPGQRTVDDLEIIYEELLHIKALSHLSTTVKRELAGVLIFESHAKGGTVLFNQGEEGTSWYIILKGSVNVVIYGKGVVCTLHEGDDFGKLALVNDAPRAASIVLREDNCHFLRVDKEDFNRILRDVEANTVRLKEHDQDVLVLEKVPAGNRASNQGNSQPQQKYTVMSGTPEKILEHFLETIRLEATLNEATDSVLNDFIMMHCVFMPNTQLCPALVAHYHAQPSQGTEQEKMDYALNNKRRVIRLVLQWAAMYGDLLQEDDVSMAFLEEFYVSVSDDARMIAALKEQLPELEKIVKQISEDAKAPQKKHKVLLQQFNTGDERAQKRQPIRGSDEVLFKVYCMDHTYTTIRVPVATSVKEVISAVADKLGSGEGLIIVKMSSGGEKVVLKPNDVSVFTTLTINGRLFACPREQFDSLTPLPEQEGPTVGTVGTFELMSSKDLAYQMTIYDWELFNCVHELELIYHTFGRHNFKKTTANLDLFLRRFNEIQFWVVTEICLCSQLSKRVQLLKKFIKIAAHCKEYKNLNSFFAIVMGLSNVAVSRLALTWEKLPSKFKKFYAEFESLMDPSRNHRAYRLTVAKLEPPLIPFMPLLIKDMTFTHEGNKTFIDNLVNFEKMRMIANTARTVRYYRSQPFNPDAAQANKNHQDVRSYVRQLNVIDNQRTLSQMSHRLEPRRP

[15] = target: Rap guanine nucleotide exchange factor 4 (Homo sapiens) (UniProt Q8WZA2); assay: Confirmatory qHTS for antagonist of cAMP-regulated guanine nucleotide exchange factor 4 (EPAC2) (AID 1645885); also: % is scaled to controls: 0 for no effect and ±100 for the full control effect; nearly all actives have a fitted effect of over 25% in size
[16] = system: Zika virus NS2B-NS3 protease; assay: Primary screen GU AMC qHTS for Zika virus inhibitors (AID 1347154);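 also: 0% = no-inhibitor control and -100% = no-enzyme control; nearly all actives have a fitted effect of over 70% in size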
Method in brief: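 Fluorogenic AMC-substrate cleavage by noncovalent NS2B-NS3 protease complex (25 nM, pH 8.0 Tris buffer with Tween 20) followed for 15 minutes at room temperature (~20% conversion). Percent inhibition from ex340/em450 signal change, fitted by 4-parameter Hill equation.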

[17] = target: Cytochrome P450 1A2 (Homo sapiens) (UniProt P05177); assay: p450-cyp1a2 (AID 410; calls by dose curve; also: potency is read from the fitted curve at half-maximal effect)
Sequence of Cytochrome P450 1A2 (Homo sapiens) (P05177 whole entry, looked up): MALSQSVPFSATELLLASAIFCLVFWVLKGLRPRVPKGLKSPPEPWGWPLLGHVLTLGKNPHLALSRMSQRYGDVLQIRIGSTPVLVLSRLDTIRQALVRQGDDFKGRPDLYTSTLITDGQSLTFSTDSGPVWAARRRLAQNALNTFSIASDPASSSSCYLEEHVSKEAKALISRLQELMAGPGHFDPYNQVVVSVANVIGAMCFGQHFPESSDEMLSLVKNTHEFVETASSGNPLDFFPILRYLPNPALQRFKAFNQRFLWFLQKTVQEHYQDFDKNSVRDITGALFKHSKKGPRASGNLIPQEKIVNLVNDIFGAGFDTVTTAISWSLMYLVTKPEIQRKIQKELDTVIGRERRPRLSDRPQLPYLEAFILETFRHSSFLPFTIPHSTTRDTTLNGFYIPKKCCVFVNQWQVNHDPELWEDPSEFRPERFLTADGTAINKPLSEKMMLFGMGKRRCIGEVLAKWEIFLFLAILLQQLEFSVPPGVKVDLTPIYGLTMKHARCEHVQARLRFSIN
Method in brief: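 Luminescent demethylation readout: Luciferin-ME (100uM, equal to Km) turned over by 20nM CYP1A2 for 60 min at room temperature after NADPH regeneration addition, following 10 min compound preincubation. Normalization used 57 uM furafylline as full inhibition.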

[18] = target: Glucocorticoid receptor (Homo sapiens) (UniProt P04150); assay: GR-GFP Redistribution (AID 450;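 active = compounds whose dose series gives a full or clear partial fitted curve of increased nuclear translocation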; also: potency is read from the fitted curve at half-maximal effect); details: U2OS GR-GFP nuclear translocation, laser cytometry, 2 h
Sequence of Glucocorticoid receptor (Homo sapiens) (P04150 whole entry, looked up, the tested form may be a part): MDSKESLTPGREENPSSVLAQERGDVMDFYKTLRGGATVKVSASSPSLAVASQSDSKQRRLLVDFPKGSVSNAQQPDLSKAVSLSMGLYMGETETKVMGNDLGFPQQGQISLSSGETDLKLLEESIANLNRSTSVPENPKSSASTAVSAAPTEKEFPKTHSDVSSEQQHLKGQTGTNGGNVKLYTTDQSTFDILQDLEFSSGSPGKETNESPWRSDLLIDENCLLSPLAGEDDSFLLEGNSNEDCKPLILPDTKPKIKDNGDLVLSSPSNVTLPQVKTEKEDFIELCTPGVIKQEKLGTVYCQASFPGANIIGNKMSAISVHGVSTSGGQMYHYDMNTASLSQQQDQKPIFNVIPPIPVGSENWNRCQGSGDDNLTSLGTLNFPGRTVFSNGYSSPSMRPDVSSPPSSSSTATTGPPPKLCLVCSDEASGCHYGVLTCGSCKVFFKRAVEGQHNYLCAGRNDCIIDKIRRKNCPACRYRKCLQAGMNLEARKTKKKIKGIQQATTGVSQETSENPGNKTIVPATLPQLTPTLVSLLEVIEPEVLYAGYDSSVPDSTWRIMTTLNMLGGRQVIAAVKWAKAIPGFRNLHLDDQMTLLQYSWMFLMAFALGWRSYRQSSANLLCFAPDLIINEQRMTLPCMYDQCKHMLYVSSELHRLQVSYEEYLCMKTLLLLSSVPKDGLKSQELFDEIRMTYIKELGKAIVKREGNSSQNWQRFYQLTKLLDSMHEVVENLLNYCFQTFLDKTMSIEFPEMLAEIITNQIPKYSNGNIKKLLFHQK

[19] = target: Glucocorticoid receptor (Homo sapiens) (UniProt P04150); assay: GR-EFC Redistribution (AID 451; calls by dose curve; also: potency is read from the fitted curve at half-maximal effect); details: CHO-K1 GR-EFC translocation, beta-gal luminescence, 2 h
Method in brief: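 Translocation of GR-ED fusion to nuclear EA restores b-gal, read by luminescence after 1 h room-temperature detection. Engineered CHO-K1 biosensor cells, 1,000/well, exposed 2 h at 37 C to titrations up to 46 uM final.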

[20] = target: Mitogen-activated protein kinase 10 (Mus musculus) (UniProt Q61831); assay: JNK3 AlphaScreen Assay (AID 530; active = well fitted curve in either direction with a large enough effect, not every such curve was filed as active;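 also: kinase came from lysate of stimulated human HepG2 cells; signal reports phosphorylation of biotinylated GST-cJun 1-79 at Ser73 with 10 µM ATP; % is scaled to controls: 0 for no effect and ±100 for the full control effect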)
Method in brief: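 qHTS titrations with 15 min compound pre-incubation before adding ATP (10 uM final). Read-out: AlphaScreen of Ser73-phosphorylated biotin-GST-cJun using HepG2 lysate JNK3 activated by IL-1β and TNFα.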

[21] = target: DNA dC->dU-editing enzyme APOBEC-3G (Homo sapiens) (UniProt Q9HC16); assay: qHTS for inhibitors of Vif-A3G interactions: Validation (AID 588379); also: 0% is about no effect
Sequence of DNA dC->dU-editing enzyme APOBEC-3G (Homo sapiens) (Q9HC16 whole entry, looked up): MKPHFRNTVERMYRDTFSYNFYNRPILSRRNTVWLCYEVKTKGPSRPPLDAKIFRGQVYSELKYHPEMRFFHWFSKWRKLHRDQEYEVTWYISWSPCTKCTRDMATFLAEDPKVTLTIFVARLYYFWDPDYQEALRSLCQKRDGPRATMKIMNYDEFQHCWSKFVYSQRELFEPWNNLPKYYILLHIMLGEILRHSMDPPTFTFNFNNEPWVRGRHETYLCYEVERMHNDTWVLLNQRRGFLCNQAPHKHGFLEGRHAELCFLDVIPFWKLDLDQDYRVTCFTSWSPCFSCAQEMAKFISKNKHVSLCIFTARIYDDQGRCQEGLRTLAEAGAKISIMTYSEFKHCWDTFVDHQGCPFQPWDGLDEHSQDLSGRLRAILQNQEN
Method in brief: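 Yellow fluorescence (Ex 488, Em 500-530) of Vif-coexpressing HeLa A3G-eYFP cells, scanned by Acumen cytometer, reports blocked A3G degradation. Cells plated at 700/well overnight at 37 deg C before compound addition, then a further overnight compound incubation at 37 deg C.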

[22] = system: Zika virus NS2B-NS3 protease (linked construct); assay: 384 well plate NINDS Rhodamine confirmatory qHTS for Zika virus inhibitors (AID 1347164);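 also: fluorescence from protease cleavage of Ac-LKRR-rhodamine 110 substrate; top concentration of the series differs between compounds; plate controls were no-inhibitor control for no effect and no-enzyme control for full effect; nearly all actives have a fitted effect of over 65% in size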
Method in brief: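 Fluorescence at 485/538 nm was measured 25 minutes after adding 10 microM Ac-LKRR-Rd substrate, in the dark at room temperature. The protease (5, 30 or 60 nM final) had been preincubated ~15 minutes with compound; aprotinin as control.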

[23] = qHTS Assay for Lipid Storage Modulators (AID 1519; calls by dose curve); details: Drosophila S3 cells, BODIPY lipid droplet/cell ratio, laser cytometry, cells loaded with oleic acid
Method in brief: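 Cells seeded at 5,000 per well were treated with compounds over a concentration series and loaded with oleic acid (400 uM, as added). Lipid droplet fluorescence (488 nm excitation, 500-530 nm channel) was read by laser-scanning cytometry and normalized to 20 uM Triacsin C.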

[24] = system: Zika virus NS2B-NS3 protease (unlinked); assay: Optimization of GU AMC qHTS for Zika virus inhibitors: Unlinked NS2B-NS3 protease assay (AID 1347151);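 also: 0% = no-inhibitor control and -100% = no-enzyme control; nearly all actives have a fitted effect of over 80% in size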
Method in brief: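 Fluorescence gain (340/450 nm) over 15 min at room temperature, ~20% conversion, gave percent inhibition fitted to a 4-parameter Hill equation; enzyme was unlinked NS2B-NS3 (25 nM final), pH 8.0 Tris buffer.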

[25] = target: Nucleoprotein (Lymphocytic choriomeningitis virus (strain Armstrong)) (UniProt P09992); assay: qHTS for Inhibitors of the Functional Ribonucleoprotein Complex (vRNP) of Lymphocytic Choriomeningitis Arenaviruses (LCMV): LCMV Primary Screen - GLuc reporter signal (AID 1347086; calls by dose curve; also: % is scaled to controls: 0 for no effect and ±100 for the full control effect; nearly all actives have a fitted effect of over 70% in size)

CC(C)=CCCC1(C)C=Cc2c(O)c3c(c(CC=C(C)C)c2O1)OC12C(=CC4CC1C(C)(C)OC2(C/C=C(/C)C(=O)O)C4O)C3=O (stereo not drawn)
inactive: Potency [1] | Potency [2] | outcome [3] | Potency (Furin (Homo sapiens)) | Potency [8] | Potency [11] | outcome [13] | outcome [14] | Potency [15]
active: Potency [4] 35.5 µM | Potency [5] 17.1 µM | Potency [6] 2.78 µM | Potency [7] 126 µM | Potency [9] 18.6 µM | Potency [10] 5.87 µM | Potency [12] 28 µM

OC[C@H]1O[C@@H](n2cnc3cc(Cl)c(Cl)cc32)[C@H](O)[C@H]1O
inactive: Potency [16]

Ic1cncc(OC[C@@H]2CCN2)c1
inactive: Potency [18] > 46 µM | Potency [19] > 46 µM | outcome [20] | Potency [21] | Potency (Furin (Homo sapiens)) | Potency [5] | Potency [22] | Potency [8] | Potency [9] | Potency [10] | Potency [11]
active: Potency [17] 0.398 µM | Potency [6] 34.9 µM

CC1O[C@@H](O[C@@H]2C(O)C[C@H](O[C@@H]3C(O)C[C@@H](OC4CC[C@@]5(C)C6CC[C@]7(C)C(C8=CC(=O)OC8)CC[C@@]7(O)C6CC[C@@H]5C4)OC3C)OC2C)CC(O)[C@H]1O (stereo partly drawn)
20.2%: max response ([23]; measured here: cell count channel max response)
25.7%: max response ([23]; measured here: lipid channel max response)
active: Potency [10] 0.208 µM
inactive: activity change, negative = inhibition ([23]; at 57.5 µM (top of the series)) 3.23% | Potency (Furin (Homo sapiens)) | outcome [24] | Potency [8]

Nc1ccc(N=Nc2ccc(-c3ccc(N=Nc4c(S(=O)(=O)O)cc5cc(S(=O)(=O)O)c(N=Nc6ccccc6)c(O)c5c4N)cc3)cc2)c(N)c1
inactive: Potency [25]
